# Test results taken from PubChem BioAssay AID743330 (NMMLSC, 2014).
# Activity calls are given as the source filed them. How the calls were made is not given here.
# System: Rab7
# Test: fluorescent GTP concentration effect on GTPase potency – biochemical, four GTPases, bead flow cytometry, mechanism study, profiling panel (AID 743330)
# Conditions: bead-based flow cytometry, fluorescent GTP binding to GTPases
row,SMILES,EC50
1,CCC1(C)Cc2c(sc(NC(=S)NC(=O)c3ccccc3)c2C(=O)O)CO1 (configuration not stated),7 nM (active)
2,CC1(C)Cc2c(sc(NC(=S)NC(=O)c3ccc(F)cc3)c2C(=O)O)CO1,33 nM (active)
